Screening data: PubChem, National Center for Advancing Translational Sciences (NCATS)
This is a sample that favours compounds with a hit; in the whole collection about 9.2% have one here.
ELG1 genotox = inducers of genotoxicity in HEK293T ELG1-luciferase cells; AID 504466; HEK293T ELG1-luciferase reporter, luminescence, 16 h; actives 1.3% (n = 330,000); Potency, µM (doses to about 46 µM), for the others: at the highest dose activity change, positive = activation, actives largely listed as activators; note: % of control where 0% means no effect; nearly all actives have a fitted effect of over 60% in size
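Cells (2,000/well) expressing the ELG1-luciferase fusion are dosed by pin tool and kept 16 hr at 37 °C, 5% CO2. Signal comes from ONE-Glo luciferase reagent after 30 min at room temperature.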
NPC1 prom act = NPC1 promoter activation. actives 2.4% (n = 320,000). Potency, µM (titrated, usually from 9.22 µM), for the others: top-dose activation, hits mostly activators. Huh7 NPC1 promoter luciferase reporter, 24 h. AID 485313; note: % of control where 0% means no effect; nearly all actives have a fitted effect of over 60% in size
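Compounds in DMSO were transferred onto Huh7 NPC1-luciferase reporter cells pre-incubated 2 h; after 24 h at 37 °C, Amplite reagent was dispensed and luminescence recorded 10 min later.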
FLuc modulator = counter-screen for miR-21 project: firefly luciferase inhibitors or activators | purified FLuc, Km substrates, luminescence inhibition | Potency, µM (highest dose often 57.5 µM), for inactives: at the highest dose activity change, negative = inhibition, actives largely listed as inhibitors | actives 6.9% (n = 360,000);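 note: plate controls were vehicle for no effect and reference inhibitor for full effect; nearly all actives have a fitted effect of over 55% in size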
Target sequence (P08659 whole entry, looked up): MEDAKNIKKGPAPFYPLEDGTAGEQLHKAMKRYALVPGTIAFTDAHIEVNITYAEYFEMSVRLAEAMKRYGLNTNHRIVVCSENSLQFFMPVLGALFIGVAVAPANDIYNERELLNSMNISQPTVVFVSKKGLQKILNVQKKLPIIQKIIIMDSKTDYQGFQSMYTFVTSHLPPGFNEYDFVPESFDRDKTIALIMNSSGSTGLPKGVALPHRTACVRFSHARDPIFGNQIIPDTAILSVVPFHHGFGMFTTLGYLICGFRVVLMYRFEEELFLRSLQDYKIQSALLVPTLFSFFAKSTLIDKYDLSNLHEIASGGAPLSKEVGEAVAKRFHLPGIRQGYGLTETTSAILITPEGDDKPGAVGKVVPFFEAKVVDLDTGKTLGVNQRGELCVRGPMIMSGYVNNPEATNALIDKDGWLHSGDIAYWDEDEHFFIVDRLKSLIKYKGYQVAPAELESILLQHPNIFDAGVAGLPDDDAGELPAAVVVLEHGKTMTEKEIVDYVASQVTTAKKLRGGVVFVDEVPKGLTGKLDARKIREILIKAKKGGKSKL
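Purified P. pyralis luciferase, 10 nM final, with Km-level 10 uM D-luciferin and 10 uM ATP in 50 mM Tris acetate pH 7.5, 10 mM Mg acetate, 0.01% Tween-20, 0.05% BSA; 6-point qHTS titration about 60 µM downward; luminescence read.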
ELG1 repair inh = blocks ELG1-dependent DNA repair in HEK293T cells; Potency, µM (doses to about 46.1 µM), for inactives: top-dose activity change, negative = inhibition, most hits filed as inhibitors; HEK293T ELG1-luciferase reporter, luminescence, 16 h; DNA damage induced by 5-fluorouridine; actives 2.3% (n = 330,000); note: % is set by controls: 0 for no effect and ±100 for the full control effect; nearly all actives have a fitted effect of over 55% in size
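Overnight (16 hr) co-exposure of 2,000 cells/well to 5-fluorouridine and compound at 37 °C preceded detection. Luciferase was quantified via ONE-Glo luminescence; loss of signal denotes inhibition.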
SMN2 splice up = SMN2 splice variant enhancement; actives 2.8% (n = 210,000); HEK293 SMN2-luciferase splicing reporter, luminescence, 30-36 h; Potency, µM (series often up to 46.1 µM), without a hit: at the top dose activity change, positive = activation, most hits filed as activators; note: % of control where 0% means no effect; nearly all actives have a fitted effect of over 55% in size
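qHTS luciferase splicing reporter: luminescence rises when SMN2 exon 7 is included in transfected HEK293 cells. Compound exposure lasted 30-36 h at 37C, with 4.5 mM final sodium butyrate as control, followed by a ONE-Glo read.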
Rab9 prom act = Rab9 promoter activation. actives 2.8% (n = 320,000). Potency, µM (top dose mostly 9.22 µM), without a hit: top-dose activation, negative = inhibition, hits mostly activators. AID 485297. Huh7 Rab9 promoter-luciferase reporter, luminescence, 24 h; note: % of control where 0% means no effect; nearly all actives have a fitted effect of over 60% in size
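Huh7 cells stably carrying a Rab9 promoter-luciferase reporter, 1500 cells per well in OP-MEM I with 10% FBS, treated with compound 24 hours at 37C. Luciferase activity read by luminescence after 10 minutes with Amplite reagent.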
* hit, by the source's call; [ ] = dose if it differs, or a comment. Calls come from the whole dose curve; as a rule, active = well fitted curve in the direction sought with a large enough effect; inconclusive = small, poorly fitted or top-dose-only effect, or another doubt; inactive = no such curve, though single readings can be large; an effect the other way counts as inactive or inconclusive. Potency is the fitted concentration of half-maximal effect.

`O=C(Cc1cccs1)Nc1nnc(SCc2ccc(Br)cc2)s1` gave ELG1 genotox 3%, NPC1 prom act -1%, FLuc modulator 17µM*, ELG1 repair inh inconclusive, SMN2 splice up -3% and Rab9 prom act -1%.
`O=C(NCC(O)CO)c1ccc2[nH]c3ccccc3c2c1` (centres undefined) gave ELG1 genotox 0%, NPC1 prom act -4%, FLuc modulator inconclusive, ELG1 repair inh 0%, SMN2 splice up 8% and Rab9 prom act 0%.
For CCCOc1ccccc1/C=C1\SC(N)=NC1=O the results were ELG1 genotox -15%, NPC1 prom act 9%, FLuc modulator 4%, ELG1 repair inh inconclusive and Rab9 prom act -3%.
For COc1ccc(-c2nc(-c3ccncc3)no2)c(OC)c1 the results were ELG1 genotox 2.9µM*, NPC1 prom act inconclusive, FLuc modulator 0.95µM*, ELG1 repair inh inconclusive and Rab9 prom act 0.71µM*.
For O=C(/N=C1\NC(=O)C(F)(C(F)(F)F)S1)NC1CCCCC1 (centres undefined) the results were ELG1 genotox -3%, NPC1 prom act -4%, FLuc modulator 13µM*, ELG1 repair inh 0%, SMN2 splice up inconclusive and Rab9 prom act 2%.
For Cc1ccc(-c2cc(=O)[nH][nH]2)c(C)c1 the results were ELG1 genotox -3%, NPC1 prom act 1%, FLuc modulator 0%, ELG1 repair inh 2%, SMN2 splice up 12% and Rab9 prom act -10%.
Screening COc1ccc2c(c1)c(/C=N/Nc1nc3ccccc3[nH]1)c(C)n2C returned ELG1 genotox 4%, NPC1 prom act 6%, FLuc modulator 9.5µM*, ELG1 repair inh inconclusive and Rab9 prom act 0%.
For CCCCOc1ccc(C2=NNC(=O)CC2)cc1 the results were ELG1 genotox inconclusive, NPC1 prom act 12%, FLuc modulator inconclusive, ELG1 repair inh inconclusive, SMN2 splice up -7%[1.84 µM] and Rab9 prom act 14%.
`CC(=O)c1ccc(NC(=O)/C=C/c2ccc(C)o2)cc1` gave FLuc modulator 7.6µM* and SMN2 splice up 13µM*.
For Cc1ccc(-c2cc(C(F)(F)F)n3ncc(C(=O)N4CCN(C)CC4)c3n2)cc1 the results were ELG1 genotox -1%, NPC1 prom act -4%, FLuc modulator 6%, ELG1 repair inh 9.2µM*, SMN2 splice up 5% and Rab9 prom act 2%.
Screening CCCCn1c(/C=C/c2ccco2)nc2ccccc21 returned ELG1 genotox 13%, NPC1 prom act 11%, FLuc modulator 13µM*, ELG1 repair inh inconclusive, SMN2 splice up 16µM* and Rab9 prom act 12%.
For CC1CCN(c2ncnc3c2cnn3-c2ccc(F)cc2)CC1 the results were FLuc modulator 3µM*.
`CC(C)(C)C(=O)N1CCN(c2nc3ccccc3s2)CC1` gave ELG1 genotox 16%[9.26 µM], NPC1 prom act 2.5µM*, FLuc modulator 15µM*, ELG1 repair inh inconclusive and Rab9 prom act inconclusive.
Nc1c(C(=O)O)sc2nc3c(cc12)CCCC3 was read as ELG1 genotox 2%, NPC1 prom act 11%, FLuc modulator inconclusive, ELG1 repair inh 14% and Rab9 prom act 11%.
O=C(CCNC(=O)c1ccccc1)Nc1cccnc1 was read as ELG1 genotox 0%, NPC1 prom act -4%, FLuc modulator 0%, ELG1 repair inh 5% and Rab9 prom act -1%.
CC1CCN(C(=O)COC(=O)c2ccc3c(c2)OCO3)CC1 was read as ELG1 genotox inconclusive, NPC1 prom act inconclusive, FLuc modulator 17µM*, ELG1 repair inh inconclusive, SMN2 splice up 21% and Rab9 prom act 3.5µM*.
For CC(=O)Nc1ccccc1 the results were ELG1 genotox 2%, ELG1 repair inh 10% and SMN2 splice up 3%.
For O=C(Nc1ccc(F)cc1F)c1cc2nc(-c3ccco3)cc(C(F)(F)Cl)n2n1 the results were FLuc modulator -3%.
For CCC(Oc1ccccc1)C(=O)Nc1nnc(S(=O)(=O)N2CCCC2)s1 (centres undefined) the results were ELG1 genotox 1%, NPC1 prom act -3%, FLuc modulator 0%, ELG1 repair inh -13% and Rab9 prom act 0%.
For CC(Oc1ccc2c(-c3ccccc3)cc(=O)oc2c1)C(=O)O (centres undefined) the results were ELG1 genotox -3%, NPC1 prom act -1%, FLuc modulator -17%, ELG1 repair inh 0%, SMN2 splice up 11% and Rab9 prom act 12%.
Screening CCCCn1c(/N=C/c2ccc(N(C)C)cc2)nc2ccccc21 returned ELG1 genotox -1%, NPC1 prom act 0%, FLuc modulator 1.9µM*, ELG1 repair inh -3%, SMN2 splice up -20% and Rab9 prom act -2%.
For Oc1c(N=NC(=S)Nc2ccccc2F)c2ccccc2n1Cc1ccccc1Cl the results were ELG1 genotox -5%, NPC1 prom act -5%, FLuc modulator 0%, ELG1 repair inh -19%, SMN2 splice up -48% and Rab9 prom act -2%.
`Cc1ccn2c(Nc3ccc4c(c3)OCO4)c(-c3ccc(Cl)cc3)nc2c1` gave FLuc modulator -2% and SMN2 splice up -5%.
CCOC(=O)c1cc2nc(-c3ccccc3)cc(C)n2n1 was read as ELG1 genotox -2%, NPC1 prom act -2%, FLuc modulator 5%, ELG1 repair inh -5% and Rab9 prom act 2%.
c1csc(-c2nn3c(-c4ccncc4)nnc3s2)c1 was read as ELG1 genotox 0%, NPC1 prom act -8%, FLuc modulator -2%, ELG1 repair inh -11%, SMN2 splice up -9% and Rab9 prom act -1%.
`Oc1cccc(/C=C/c2ccc3cccc(O)c3n2)c1` gave ELG1 genotox inconclusive, NPC1 prom act inconclusive, FLuc modulator 1.5µM*, ELG1 repair inh inconclusive and Rab9 prom act 13%.
Screening COc1ccc(C)cc1NC(=O)c1cc(S(=O)(=O)N2CCOCC2)cn1C returned ELG1 genotox 4%, NPC1 prom act -1%, FLuc modulator 5%, ELG1 repair inh -2% and Rab9 prom act 0%.
Screening COc1ccc(-c2cc(C(=O)Nc3ccc(S(N)(=O)=O)cc3)c3ccccc3n2)cc1OC returned ELG1 genotox 3%, NPC1 prom act 2%, FLuc modulator -6%, ELG1 repair inh 2% and Rab9 prom act -1%.
